Drawing on PubChem BioAssay (EPA / NIEHS), this text covers outcome and AC50 for seven molecules.

Test [1] is described as follows: ACEA_ER_80hr: ACEA Biosciences xCELLigence Real-Time Cell Analysis on Estrogen Receptor Agonism for Proliferation (AID 2282667; active means hit-call score of the fitted dose curve at least 0.9, where 1 is the maximum). Conditions: T47D proliferation, impedance (xCELLigence), 80 h. The procedure, abridged: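 Real-time impedance growth kinetics of human T-47D breast cells read 80 h after dosing, gain-of-signal fitted relative to DMSO. Compounds: 1:4 serial series, top final concentration 100 uM, n = 2.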

A short description of test [2]: APR_HepG2_NuclearSize_1hr: Apredica 1-hour HepG2 Assay for Nuclear Size (AID 2282670). The settings on record: high-content imaging, actives raise or lower the signal. The procedure, abridged: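 Nuclear size measured by high-content imaging of Hoechst 33342 nuclear stain after formaldehyde fixation; human HepG2 line exposed 1 hr to compounds at 0.39–200 uM in 0.5% DMSO, with bidirectional curve fitting relative to DMSO.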

The nature of test [3]: APR_HepG2_p53Act_1hr: Apredica 1-hour HepG2 Assay for p53 Activation (AID 2282671). The settings on record: high-content imaging, actives raise or lower the signal. The procedure, abridged: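 After 1 h exposure (0.39–200 uM, 0.5% DMSO final, duplicates), fixed HepG2 cells were labelled with anti-p53 antibody plus Hoechst nuclear stain. Fluorescence quantified by automated 20x imaging; changes fitted in both directions against DMSO.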

Test [4] is described as follows: APR_HepG2_MitoMass_1hr: Apredica 1-hour HepG2 Assay for Mitochondrial Mass (AID 2282674). The settings on record: high-content imaging, actives raise or lower the signal. The procedure, abridged: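 Mitochondrial mass is taken from MitoTracker Red CMXRos (250 nM, 30 min, pre-fixation) fluorescence imaged at 20x in HepG2 cells. Exposure lasted 1 hr across ten concentrations, 0.39 to 200 uM, 0.5% DMSO; DMSO baseline, bidirectional fitting.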

A short description of test [5]: APR_HepG2_CellCycleArrest_24hr: Apredica 24-hour HepG2 Assay for Cell Cycle Arrest (AID 2282905).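 Further: cell cycle arrest scored as ratio of 2N to 4N nuclear DNA content.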 Conditions: imaging, actives raise or lower the signal. The procedure, abridged: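 After 24 h exposure at 0.39–200 uM in 0.5% DMSO, fixed cells received Hoechst 33342 staining. Imaging quantified per-nucleus DNA content; gain or loss fitted against DMSO controls.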
Test [6] can be described thus: APR_HepG2_NuclearSize_24hr: Apredica 24-hour HepG2 Assay for Nuclear Size (AID 2282907). Conditions: high-content imaging, actives raise or lower the signal. The gist of the method: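 Nuclear size from Hoechst 33342-stained, formaldehyde-fixed HepG2 nuclei imaged by high-content microscopy, after 24 h dosing at ten concentrations from 0.39 to 200 uM in 0.5% DMSO; gain or loss relative to DMSO baseline.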

Test [7] in a line: APR_HepG2_CellLoss_24hr: Apredica 24-hour HepG2 Assay for Cell Loss (AID 2282908).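 On AC50: fit in both directions so a hit may be cell loss or gain.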 Conditions: high-content imaging. The gist of the method:
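Nuclei stained with Hoechst 33342 after formaldehyde fixation (3.7%) were imaged at 20x to count cells. Exposure lasted 24 hr, at ten concentrations from 0.39 to 200 uM in duplicate, with 0.5% v/v DMSO. Fit bidirectional, relative to DMSO.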

Test [8] is described as follows: APR_HepG2_MitoticArrest_24hr: Apredica 24-hour HepG2 Assay for Mitotic Arrest (AID 2282910). Conditions: high-content imaging, actives raise or lower the signal. The procedure, abridged:
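HepG2, 24 hr dosing, 0.39–200 uM, 0.5% DMSO final. Formaldehyde-fixed, Triton-permeabilised, anti-phospho-histone H3 plus Hoechst. ArrayScan imaging at 20x; bidirectional fit vs DMSO baseline.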

The nature of test [9]: APR_HepG2_MitoMembPot_24hr: Apredica 24-hour HepG2 Assay for Mitochondrial Membrane Potential (AID 2282911). The settings on record: imaging, actives raise or lower the signal. The gist of the method: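 Mitochondrial membrane potential imaged via MitoTracker Red CMXRos (250 nM, 30 min pre-fixation) in fixed HepG2 cells with Hoechst nuclear identification. Ten concentrations 0.39–200 uM, 24 h treatment, 0.5% DMSO; CCCP as positive control.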

Test [10] can be described thus: APR_HepG2_MitoMass_24hr: Apredica 24-hour HepG2 Assay for Mitochondrial Mass (AID 2282912). The settings on record: high-content imaging, actives raise or lower the signal. The procedure, abridged:
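Endpoint is MitoTracker Red CMXRos (250 nM, 30 min, pre-fixation) intensity from 20x high-content imaging, nuclei located by Hoechst. Human HepG2 cells received ten concentrations from 0.39 to 200 uM in 0.5% DMSO for 24 hr, duplicate wells. Bidirectional fit relative to DMSO.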

The nature of test [11]: APR_HepG2_p53Act_24hr: Apredica 24-hour HepG2 Assay for p53 Activation (AID 2282913).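 Further: p53 protein immunofluorescence averaged per cell in HepG2 with Hoechst nuclei.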 Conditions: high-content imaging, actives raise or lower the signal. The procedure, abridged:
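Fluorescence imaging of formaldehyde-fixed HepG2 cells labelled for p53 and with Hoechst, 24 h after dosing (0.39–200 uM, duplicate wells, 0.5% v/v DMSO). Signal fitted in both directions relative to DMSO.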

Test [12] can be described thus: APR_HepG2_CellCycleArrest_72hr: Apredica 72-hour HepG2 Assay for Cell Cycle Arrest (AID 2282914). Conditions: high-content imaging, actives raise or lower the signal. The gist of the method:
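Read-out: nuclear DNA content from Hoechst 33342 high-content imaging (20x, six fields/well) after 3.7% formaldehyde fixation, fitted bidirectionally against DMSO. Treatment was 72 h in HepG2, ten concentrations 0.39–200 uM, duplicate, 0.5% DMSO.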

A short description of test [13]: APR_HepG2_MitoticArrest_1hr: Apredica 1-hour HepG2 Assay for Mitotic Arrest (AID 2282672). The settings on record: high-content imaging, actives raise or lower the signal. The gist of the method:
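Ten-point concentration series (0.39 to 200 uM, duplicates, 0.5% v/v DMSO) applied to human HepG2 liver cells for 1 hr. High-content imaging of phospho-histone H3 and Hoechst-stained nuclei after fixation and permeabilization; DMSO-normalised bidirectional fit.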

Test [14] in a line: APR_HepG2_MitoMembPot_1hr: Apredica 1-hour HepG2 Assay for Mitochondrial Membrane Potential (AID 2282675). Conditions: imaging, actives raise or lower the signal. The procedure, abridged: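 Mitochondrial membrane potential read as MitoTracker Red CMXRos intensity by automated imaging of fixed HepG2 cells. Dye at 250 nM for 30 min pre-fixation; compounds 0.39 to 200 uM for 1 hour, duplicate wells, 0.5% DMSO.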

A short description of test [15]: APR_HepG2_StressKinase_1hr: Apredica 1-hour HepG2 Assay for Stress Kinase (AID 2282906). The settings on record: HepG2 stress kinase (phospho-c-Jun) imaging, actives raise or lower the signal. The procedure, abridged:
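High-content imaging of phospho-c-Jun immunostaining (with Hoechst nuclear identification) after a 1 h exposure of HepG2 cells to 10 concentrations from 0.39 to 200 uM, final DMSO 0.5%. Fitted bidirectionally against DMSO.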

Molecules are shown by their SMILES. Results filed as inconclusive are left out. The source made the active and inactive calls. How the source made its calls, unless noted: active means hit-call score of the fitted dose curve at least 0.9, where 1 is the maximum; inactive means score below 0.9.

Regarding `C=CCC1=C(C)[C@@H](OC(=O)[C@@H]2[C@@H](C=C(C)C)C2(C)C)CC1=O`, the molecule was called inactive in test [1], in [2], in test [3], in [4], in test [5] and in [6]. Moreover, the result in test [8], in test [9], in test [10], in test [11] and in test [12] was inactive. In addition, in [7], the AC50 is 99.2 µM (active).

As to `CCOc1cc(Oc2ccc(C(F)(F)F)cc2Cl)ccc1[N+](=O)[O-]`, the result in test [1], in test [2], in [3], in [13], in test [5] and in test [6] was inactive. Besides, the molecule was classed as inactive in test [7], in [8], in test [9], in [10], in test [11] and in test [12].

`CC(C)Oc1cc(-n2nc(C(C)(C)C)oc2=O)c(Cl)cc1Cl`: the result in test [1], in test [2], in test [3], in [14], in test [5] and in test [6] was inactive. Also, the molecule was called inactive in test [8], in test [9], in [10], in test [11] and in test [12]. Further, the AC50 in [7] is 50.8 µM (active).

For `Cc1cc(Cl)ccc1OCC(=O)O`, the molecule was called inactive in [1], in test [2], in [3], in test [5], in test [6] and in test [7]. In addition, the molecule was called inactive in [8], in test [9], in test [10], in [11] and in test [12].

Consider `COP(N)(=O)SC` (centres undefined), for which the molecule was called inactive in test [1], in test [2], in test [3], in test [13], in [5] and in test [6]. For the same molecule, the outcome in [7], in [8], in [9], in [10], in [11] and in test [12] was inactive.

As for `CC(Oc1ccc(Cl)cc1Cl)C(=O)O` (centres undefined), the result in test [1], in test [2], in test [3], in test [14], in test [5] and in test [6] was inactive. Besides, the molecule was called inactive in test [7], in test [8], in test [9], in test [10], in test [11] and in test [12].

For `O=C(Nc1ccccc1)Nc1ccnc(Cl)c1`, the outcome in test [1], in [2], in test [3], in test [13], in [15] and in test [6] was inactive. Besides, the call in test [8], in [9] and in test [11] was inactive. In addition, the AC50 in test [5] is 69.9 µM (active); in [7], 84.3 µM (active); in [10], 108 µM (active); in test [12] it was 37.2 µM (active).

Broadly, the AC50 is the concentration at which the activity in the assay is half-maximal.
